# Assay results published in PubChem BioAssay.
# Activity calls are given as the source filed them. Unless noted, no stated cut-off is given here; in the data, active means inhibition above about 80%; inactive means the rest.
# Legend:
# [1] = growth inhibition, single agent or in combination, cell-based, chromothripsis tumors, cisplatin or BGB combos (AID 1671449); details: LFS_MB_P medulloblastoma cells;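 further: cells exposed for 96 hours; 0% = vehicle DMSO and 100% = killing by high DMSO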
# [2] = growth inhibition, single agent and combos, cell-based, chromothripsis tumors, cisplatin or BGB combos (AID 1671450); details: HDN33 neuroblastoma cells, stronger effect = higher value;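 further: cells exposed to compound for four days; 0% = vehicle DMSO and 100% = cell killing by high DMSO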
# [3] = growth inhibition, single agents and combos, ICB984, cell-based, cisplatin or BGB combos, synergistic combos for chromothripsis tumors (AID 1671451; call rule not given here;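 further: cells exposed for 96 hours before readout; 0% = vehicle DMSO and 100% = killing by high DMSO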); details: ICB984 medulloblastoma cells, drug combinations, stronger effect = higher value
# [4] = growth inhibition, single agents and combos, LFS_MB_1R, cell-based, cisplatin or BGB combos, synergistic combos for chromothripsis tumors (AID 1671452); details: LFS_MB_1R medulloblastoma cells, stronger effect = higher value;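 further: cells exposed for 96 hours before readout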
# [5] = growth inhibition, single agents and combos, HTB85, cell-based, BGB or cisplatin IC20 combos, synergistic combos for chromothripsis tumors (AID 1671453); details: HTB85 osteosarcoma cells, drug combinations, stronger effect = higher value;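 further: cells exposed for 96 hours before readout; 0% = vehicle DMSO and 100% = high DMSO killing control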
# [6] = growth inhibition, single agents and combos, CRL2098, cell-based, BGB or cisplatin IC20 combos, synergistic combos for chromothripsis tumors (AID 1671454); details: CRL2098 osteosarcoma cells, drug combinations, stronger effect = higher value;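 further: cells exposed for 96 h before readout; 0% = vehicle DMSO and 100% = killing by high DMSO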
# [7] = growth inhibition, single agents and combos, HD-MB03, cell-based, BGB or cisplatin IC20 combos, synergistic combos for chromothripsis tumors (AID 1671455; in the data active means inhibition above about 83%;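 further: 0% = vehicle DMSO and 100% = high DMSO as cytotoxic control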); details: HD-MB03 medulloblastoma cells, stronger effect = higher value
# [8] = growth inhibition, single agents and combos, UWB1.289, cell-based, BGB or cisplatin combos, synergistic combos for chromothripsis tumors (AID 1671456); details: UWB1.289 ovarian carcinoma cells, stronger effect = higher value;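 further: cells exposed to compound for four days; 0% = vehicle DMSO and 100% = killing by high DMSO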
# [9] = growth inhibition, single agents and combos, LFS_MB_2R, cell-based, cisplatin combos, synergistic combos for chromothripsis tumors (AID 1671457); details: LFS_MB_2R medulloblastoma cells, stronger effect = higher value;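 further: cells exposed to compound for four days before readout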
# [10] = growth inhibition, MDA-MB-436, cell-based, BGB or cisplatin combos, synergistic combos for chromothripsis tumors (AID 1671458; call rule not given here;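 further: cells exposed for 96 hours; 0% = vehicle DMSO and 100% = killing by high DMSO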); details: MDA-MB-436 breast carcinoma growth inhibition, drug combinations, stronger effect = higher value
# [11] = UWB1.289_BRCA1 ovarian cancer growth, cell-based, BGB or cisplatin combinations (AID 1671459); details: UWB1.289 BRCA1 ovarian carcinoma, drug combinations, stronger effect = higher value
# [12] = drug combination toxicity in non-malignant astrocytes – cell-based, BGB or cisplatin IC20 combos, cytotoxicity control for chromothriptic childhood tumor combination screen (AID 1671460); details: Human astrocytes, viability inhibition, drug combinations, at 0.5 µM, stronger effect = higher value;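 further: cells exposed to compounds for 96 hours before viability readout; 0% = vehicle and 100% = killing control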
# [13] = BT084 cell growth, single and combined drugs, ICGC_MB145, cisplatin and BGB IC40 combos (AID 1671461); details: BT084 medulloblastoma cells, drug combinations, stronger effect = higher value;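 further: cells exposed to drugs for 96 hours; 0% = vehicle DMSO and 100% = high DMSO full killing control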
# [14] = RCMB18 cell growth, single agent and combined, cisplatin and BGB IC40 combos (AID 1671462); details: RCMB18 medulloblastoma cells, stronger effect = higher value;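 further: cells exposed to compound for four days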
# [15] = CRL1545 cell growth, single agent and combined, cisplatin and BGB IC20 combos (AID 1671464); details: CRL1545 osteosarcoma cells, stronger effect = higher value;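 further: cells exposed to compound for 96 hours before readout; 0% = vehicle DMSO and 100% = high DMSO killing control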
# [16] = measured here: combination with BGB IC40, at 0.05 µM
# [17] = measured here: with BGB IC20 combination, at 0.5 µM
# [18] = measured here: with cisplatin IC20 combination, at 0.5 µM
# [19] = measured here: combination with cisplatin, at 0.5 µM
# [20] = measured here: combination with cisplatin, at 5 µM
smiles,measurement,setting,value
CC1OC(CC(=O)O)CC2=C1C(=O)c1c(O)cccc1C2=O (stereo not drawn),inhibition,"[1]; at 0.5 µM, stronger effect = higher value",13.6% (inactive)
same,inhibition,"[1]; measured here: combination with BGB IC20, at 0.005 µM",-20.4%
same,inhibition,"[1]; measured here: combination with BGB IC40, at 0.005 µM",-16.6%
same,inhibition,[1]; [16],120%
same,inhibition,"[1]; measured here: combination with cisplatin, at 0.5 µM, stronger effect = higher value",28.7%
same,inhibition,"[1]; measured here: combination with cisplatin, at 5 µM, stronger effect = higher value",128%
same,inhibition,"[2]; BGB combo, at 5 µM",100%
same,inhibition,[2]; at 0.5 µM,99.9% (active)
same,inhibition,"[2]; cisplatin combo, at 5 µM",99.9%
same,inhibition,[2]; [17],99.9%
same,inhibition,[2]; [18],99.9%
same,inhibition,"[2]; single agent, at 5 µM",99.9%
same,inhibition,"[3]; BGB IC20 combo, at 0.005 µM",101%
same,inhibition,"[3]; BGB IC40 combo, at 0.005 µM",102%
same,inhibition,"[3]; BGB IC40 combo, at 0.05 µM",102%
same,inhibition,[3]; at 0.5 µM,0.28% (inactive)
same,inhibition,"[3]; cisplatin combo, at 0.05 µM",102%
same,inhibition,"[3]; cisplatin combo, at 0.5 µM",10.8%
same,inhibition,"[3]; cisplatin combo, at 5 µM",102%
same,inhibition,"[3]; measured here: 5 uM single agent, at 5 µM",98.7%
same,inhibition,[4]; at 0.5 µM,106% (active)
same,inhibition,[4]; [16],101%
same,inhibition,[4]; [19],111%
same,inhibition,[4]; [20],106%
same,inhibition,[5]; at 0.5 µM,99.9% (active)
same,inhibition,"[5]; measured here: with BGB IC20, at 0.5 µM",100%
same,inhibition,"[5]; measured here: with BGB IC20, at 5 µM",100%
same,inhibition,"[5]; measured here: with cisplatin IC20, at 0.5 µM",99.9%
same,inhibition,"[5]; measured here: with cisplatin IC20, at 5 µM",99.7%
same,inhibition,"[5]; single agent, at 5 µM",99.7%
same,inhibition,[6]; at 0.5 µM,100% (active)
same,inhibition,"[6]; measured here: combination with BGB at IC20, at 0.5 µM",100%
same,inhibition,"[6]; measured here: combination with cisplatin at IC20, at 0.5 µM",100%
same,inhibition,[7]; at 0.5 µM,99.8% (active)
same,inhibition,"[7]; measured here: combo with BGB at IC20, at 0.5 µM",99.9%
same,inhibition,"[7]; measured here: combo with cisplatin at IC20, at 0.5 µM",99.8%
same,inhibition,[8]; at 0.5 µM,102% (active)
same,inhibition,"[8]; measured here: inhibition with BGB combination, at 0.05 µM",65.9%
same,inhibition,"[8]; measured here: inhibition with cisplatin combination, at 0.05 µM",91.2%
same,inhibition,[9]; at 0.5 µM,106% (active)
same,inhibition,[9]; [19],105%
same,inhibition,[9]; [20],105%
same,inhibition,[10]; at 0.5 µM,102% (active)
same,inhibition,"[10]; measured here: BGB combination, at 0.5 µM",103%
same,inhibition,"[10]; measured here: BGB combination, at 5 µM",103%
same,inhibition,"[10]; measured here: cisplatin combination, at 0.5 µM",101%
same,inhibition,"[10]; measured here: cisplatin combination, at 5 µM",109%
same,inhibition,"[11]; BGB combination, concentration series, at 5 µM",121%
same,inhibition,[11]; at 0.5 µM,111% (active)
same,inhibition,"[11]; cisplatin combination, concentration series, at 5 µM",132%
same,inhibition,[12],102% (active)
same,inhibition,[12]; measured here: combo with BGB IC20,105%
same,inhibition,[12]; measured here: combo with cisplatin IC20,101%
same,inhibition,[13]; at 0.5 µM,106% (active)
same,inhibition,"[13]; cisplatin combination, at 0.5 µM",108%
same,inhibition,"[13]; cisplatin combination, at 5 µM",110%
same,inhibition,"[13]; measured here: BGB IC40 combination 0.05 uM, at 0.05 µM",67.7%
same,inhibition,"[13]; single agent, at 5 µM",107%
same,inhibition,[14]; at 0.5 µM,99.3% (active)
same,inhibition,"[14]; cisplatin combo, at 5 µM",103%
same,inhibition,"[14]; measured here: BGB IC40 combination, at 0.05 µM",97.5%
same,inhibition,[14]; [19],102%
same,inhibition,"[14]; single agent, at 5 µM",101%
same,inhibition,[15]; at 0.5 µM,99.9% (active)
same,inhibition,[15]; [17],99.9%
same,inhibition,[15]; [18],99.9%
same,inhibition,"[15]; single agent, at 0.05 µM",99.9%
same,inhibition,"[15]; single agent, at 5 µM",99.9%
